In PubChem BioAssay (EPA / NIEHS) one finds outcome and AC50 data, which are given here for 6 compounds.

The nature of assay [1]: ATG_TAL_CIS: Attagene CIS-FACTORIAL HepG2 Assay for human TAL Basal Promoter (AID 2282966).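 Also: background control endpoint measuring basal TAL promoter reporter mRNA not a specific factor.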 The following applies: HepG2 Attagene cis-factorial TAL promoter reporter; actives raise or lower the signal. The essentials: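 Steps: transfect HepG2 with multiple reporter transcription units; dose 24 h; isolate RNA, reverse-transcribe, PCR-amplify, label with 6-FAM, digest with HpaI; resolve by capillary electrophoresis. Bidirectional fitting against DMSO baseline.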

Assay [2] in a line: ATG_TGFb_CIS: Attagene CIS-FACTORIAL HepG2 Assay for human Transforming Growth Factor (TGF) (AID 2282967). The conditions noted are these: HepG2 Attagene CIS TGFb reporter, mRNA transcription; actives raise or lower the signal. Put shortly:
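After a 24-hour incubation with compound, transfected HepG2 cells were lysed for RNA; reporter cDNA was amplified, fluorescently end-labeled and separated by CE. DMSO served as baseline for bidirectional fits.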

Assay [3] is described as follows: ATG_VDRE_CIS: Attagene CIS-FACTORIAL HepG2 Assay for human Vitamin D Receptor Element (VDRE) (AID 2282968). The following applies: HepG2 VDRE cis-reporter transcription, actives raise or lower the signal. Put shortly: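 Reporter mRNA induction, quantified by capillary electrophoresis of fluorescently labelled RT-PCR products, was read 24 h after dosing HepG2 cells carrying transiently transfected cis-regulated reporter units; gain or loss relative to DMSO.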

Assay [4] has as its target Estrogen receptor (Homo sapiens) (UniProt P03372). Kind of assay: ATG_ERa_TRANS: Attagene TRANS-FACTORIAL HepG2 Assay for human Estrogen Receptor alpha (ERa) (AID 2282970; active = hit-call score of the fitted dose curve at least 0.9, where 1 is the maximum). The following applies: HepG2 Attagene TRANS ERa GAL4 reporter, mRNA. Put shortly:
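Multiplexed cell-based reporter format in HepG2: chimeric ERa-Gal4 protein drives GAL4-UAS reporter transcription. Fluorescent reporter mRNA quantified by capillary electrophoresis 24 hours after dosing; endpoint fitted as signal gain against DMSO.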

The target in assay [5] is X-box-binding protein 1 (Homo sapiens) (UniProt P17861). The assay can be described thus: ATG_Xbp1_CIS: Attagene CIS-FACTORIAL HepG2 Assay for human X-box Binding Protein 1 (XBP1) (AID 2282972). The following applies: HepG2 XBP1 cis-element reporter, Attagene multiplex; actives raise or lower the signal. Put shortly:
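Fluorescence-labelled cDNA fragments from reporter transcripts, separated by capillary electrophoresis, give the signal. Source: HepG2 cells transfected with promoter-driven reporter units, harvested 24 h post-dose. DMSO served as reference for bidirectional curve fitting.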

A short description of assay [6]: ATG_M_19_TRANS: Attagene TRANS-FACTORIAL HepG2 Assay for M19 Transcription Factor (Internal Marker) (AID 2282974; active = hit-call score of the fitted dose curve at least 0.9, where 1 is the maximum). The following applies: HepG2 Attagene TRANS-FACTORIAL M19 internal marker reporter. The essentials: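 HepG2 transiently transfected with GAL4-UAS multiplex reporter constructs, exposed 24 h; reporter RNA quantified by RT-PCR, 6-FAM labeling, HpaI digestion and capillary electrophoresis; internal background marker fitted upward versus DMSO.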

Assay [7] concerns the target Glucocorticoid receptor (Homo sapiens) (UniProt P04150). Kind of assay: ATG_GR_TRANS: Attagene TRANS-FACTORIAL HepG2 Assay for human Glucocorticoid Receptor (GR) (AID 2282978; active = hit-call score of the fitted dose curve at least 0.9, where 1 is the maximum;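 also: activators score as hits since higher reporter transcript over DMSO is fitted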). The following applies: HepG2 Attagene TRANS GR reporter, mRNA transcription. Put shortly: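 HepG2 cells transiently transfected with GAL4-UAS reporter units and exogenous GR-Gal4 chimera, dosed 24 h. Reporter mRNA by RT-PCR, FAM labeling, HpaI digest and capillary electrophoresis; gain-of-signal fit versus DMSO.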

Assay [8] addresses Bile acid receptor (Homo sapiens) (UniProt Q96RI1). Kind of assay: ATG_FXR_TRANS: Attagene TRANS-FACTORIAL HepG2 Assay for Farnesoid X Receptor (FXR) (AID 2282979; active = hit-call score of the fitted dose curve at least 0.9, where 1 is the maximum;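 also: hits raise reporter mRNA above DMSO so AC50 marks FXR activation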). The conditions noted are these: HepG2 Attagene TRANS FXR-GAL4 reporter transcription. Put shortly:
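After 24 h chemical treatment of transfected HepG2 cells, GAL4-UAS reporter transcripts driven by an exogenous FXR-GAL4 fusion were measured by RT-PCR and capillary electrophoresis. Increases over DMSO were fitted.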

The target in assay [9] is Oxysterols receptor LXR-alpha (Homo sapiens) (UniProt Q13133). The assay can be described thus: ATG_LXRa_TRANS: Attagene TRANS-FACTORIAL HepG2 Assay for human Liver X Receptor alpha (LXRa) (AID 2282980; active = hit-call score of the fitted dose curve at least 0.9, where 1 is the maximum). The conditions noted are these: HepG2 Attagene TRANS reporter, LXRa transactivation. The essentials:
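In this multiplexed TRANS system, compounds act on HepG2 cells carrying GAL4-UAS reporter units and a receptor-GAL4 fusion for 24 h. Induced reporter RNA is amplified, fluorescently labelled and sized by capillary electrophoresis, with DMSO as baseline.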

Assay [10] addresses Hepatocyte nuclear factor 4-alpha (Homo sapiens) (UniProt P41235). Kind of assay: ATG_HNF4a_TRANS: Attagene TRANS-FACTORIAL HepG2 Assay for human Hepatocyte Nuclear Factor 4 alpha (HNF4a) (AID 2282982; active = hit-call score of the fitted dose curve at least 0.9, where 1 is the maximum). The conditions noted are these: HepG2 HNF4a transactivation reporter, mRNA readout. Put shortly: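 Readout is fluorescent reporter-transcript fragments resolved by capillary electrophoresis after RT-PCR from HepG2 cells dosed for 24 h. Cells carried transfected GAL4-UAS reporter constructs measuring exogenous NR-GAL4 chimera activity; DMSO served as baseline.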

The nature of assay [11]: ATG_M_32_TRANS: Attagene TRANS-FACTORIAL HepG2 Assay for M32 Transcription Factor (Internal Marker) (AID 2282984; active = hit-call score of the fitted dose curve at least 0.9, where 1 is the maximum;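 also: transcript level of a background control reporter unit measured by RT-PCR and capillary electrophoresis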). The conditions noted are these: HepG2 Attagene TRANS M32 internal marker reporter. Put shortly:
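Measures reporter mRNA induction in human HepG2 liver cells after 24 h chemical treatment. Transcripts from transiently transfected GAL4-UAS reporter units are amplified, fluorescently labelled and sized by capillary electrophoresis; gain of signal relative to DMSO.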

Assay [12] addresses Transcriptional activator Myb (Homo sapiens) (UniProt P10242). Kind of assay: ATG_Myb_CIS: Attagene CIS-FACTORIAL HepG2 Assay for human Myeloblastosis (Myb) Proto-Oncogene Transcription Factor (AID 2282986). The conditions noted are these: HepG2 Attagene CIS-FACTORIAL Myb reporter transcription; actives raise or lower the signal. Put shortly: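 Transiently transfected HepG2 cells carrying a multiplexed cis-promoter reporter set report endogenous Myb activity after 24 h compound exposure. Reporter mRNA is read by RT-PCR with capillary electrophoresis of fluorescent products, fitted bidirectionally against DMSO.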

Assay [13] deals with Nuclear respiratory factor 1 (Homo sapiens) (UniProt Q16656). Kind of assay: ATG_NRF1_CIS: Attagene CIS-FACTORIAL HepG2 Assay for human Nuclear Respiratory Factor 1 (NRF1) Orphan Gene (AID 2282987). The following applies: HepG2 NRF1 cis-element reporter, Attagene multiplex; actives raise or lower the signal. Put shortly:
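HepG2 cells transiently transfected with multiple cis-regulated reporter units, exposed 24 h. Reporter mRNAs measured by RT-PCR, fluorescent labelling, HpaI digestion and capillary electrophoresis; bidirectional fitting against DMSO.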

In assay [14] the target is Oxysterols receptor LXR-beta (Homo sapiens) (UniProt P55055). Kind of assay: ATG_LXRb_TRANS: Attagene TRANS-FACTORIAL HepG2 Assay for human Liver X Receptor beta (LXRb) (AID 2282981; active = hit-call score of the fitted dose curve at least 0.9, where 1 is the maximum). The following applies: HepG2 Attagene TRANS GAL4-LXRb reporter, mRNA. The essentials: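 Transient transfection HepG2 (multiplexed RTUs, GAL4-UAS); NR-Gal4 chimera; 24 h exposure; RNA → RT-PCR → 6-FAM primer extension → HpaI → CE; increase vs DMSO.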

Assay [15] concerns the target Nuclear receptor subfamily 4 group A member 2 (Homo sapiens) (UniProt P43354). The assay can be described thus: ATG_NURR1_TRANS: Attagene TRANS-FACTORIAL HepG2 Assay for human Nuclear Receptor Related Protein 1 (NURR1) (AID 2282985; active = hit-call score of the fitted dose curve at least 0.9, where 1 is the maximum). The following applies: HepG2 Attagene TRANS reporter, mRNA readout. Put shortly: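 Transient transfection of HepG2, human liver cells, with multiple GAL4-UAS reporter transcription units. Cells dosed 24 h, RNA isolated, reverse-transcribed, PCR-amplified, FAM-labelled, HpaI-digested, sized by capillary electrophoresis. DMSO served as negative control.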

Assay [16] deals with Steroid hormone receptor ERR1 (Homo sapiens) (UniProt P11474). The assay can be described thus: ATG_ERRa_TRANS: Attagene TRANS-FACTORIAL HepG2 Assay for human Estrogen-Related Receptor alpha (ERRa) (AID 2282971; active = hit-call score of the fitted dose curve at least 0.9, where 1 is the maximum). The conditions noted are these: HepG2 Attagene TRANS reporter, ERRa transactivation. The essentials:
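Signal gain relative to DMSO for an ERRa-Gal4 chimeric receptor, read as reporter mRNA by RT-PCR/capillary electrophoresis. Human HepG2 liver cells, transient multiplex reporter transfection, 24 h chemical exposure.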

Assay [17] is described as follows: ATG_M_06_TRANS: Attagene TRANS-FACTORIAL HepG2 Assay for M06 Transcription Factor (Internal Marker) (AID 2282983; active = hit-call score of the fitted dose curve at least 0.9, where 1 is the maximum;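 also: reporter transcript level by RT-PCR then capillary electrophoresis fluorescence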). The following applies: HepG2 Attagene TRANS M06 internal marker reporter. The essentials: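 Internal-marker background readout from a multiplexed TRANS reporter system in HepG2; 24 h dosing; mRNA induction quantified by RT-PCR plus capillary electrophoresis fluorescence; DMSO as negative control and baseline.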

Molecules are shown by their SMILES. Inconclusive results are not listed. Activity calls are given as the source filed them. The calls were made as follows, unless noted: active = hit-call score of the fitted dose curve at least 0.9, where 1 is the maximum; inactive = score below 0.9.

Bile acid receptor (Homo sapiens), sequence (Q96RI1 whole entry, looked up, the tested form may be a part): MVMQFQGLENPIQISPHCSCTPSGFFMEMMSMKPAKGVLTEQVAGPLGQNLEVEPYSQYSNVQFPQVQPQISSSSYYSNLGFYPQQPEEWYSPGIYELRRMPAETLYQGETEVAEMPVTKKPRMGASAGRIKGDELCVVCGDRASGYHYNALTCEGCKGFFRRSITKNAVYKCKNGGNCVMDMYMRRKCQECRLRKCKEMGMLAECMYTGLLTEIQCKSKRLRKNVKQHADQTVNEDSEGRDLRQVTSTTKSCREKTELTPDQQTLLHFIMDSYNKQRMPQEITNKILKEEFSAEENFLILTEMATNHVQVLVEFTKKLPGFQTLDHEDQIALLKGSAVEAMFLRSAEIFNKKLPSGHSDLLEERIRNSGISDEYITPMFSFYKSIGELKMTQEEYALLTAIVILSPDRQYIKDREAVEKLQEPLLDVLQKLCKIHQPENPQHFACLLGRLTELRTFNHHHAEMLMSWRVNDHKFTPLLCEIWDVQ
Nuclear respiratory factor 1 (Homo sapiens), sequence (Q16656 whole entry, looked up): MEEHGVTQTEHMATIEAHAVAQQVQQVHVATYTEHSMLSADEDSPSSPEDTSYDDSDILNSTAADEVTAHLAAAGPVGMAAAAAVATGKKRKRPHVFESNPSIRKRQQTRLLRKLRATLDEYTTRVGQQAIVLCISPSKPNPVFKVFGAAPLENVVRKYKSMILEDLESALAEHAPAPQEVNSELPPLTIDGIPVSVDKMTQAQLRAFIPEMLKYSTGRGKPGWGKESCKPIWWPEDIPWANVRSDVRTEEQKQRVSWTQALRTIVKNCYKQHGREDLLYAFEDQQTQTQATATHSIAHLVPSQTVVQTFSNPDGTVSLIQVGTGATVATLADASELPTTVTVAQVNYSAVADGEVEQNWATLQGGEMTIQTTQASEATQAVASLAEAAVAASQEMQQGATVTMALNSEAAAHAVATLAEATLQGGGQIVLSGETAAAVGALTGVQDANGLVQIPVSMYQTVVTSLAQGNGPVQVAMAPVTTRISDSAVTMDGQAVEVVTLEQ
Estrogen receptor (Homo sapiens), sequence (P03372 whole entry, looked up, the tested form may be a part): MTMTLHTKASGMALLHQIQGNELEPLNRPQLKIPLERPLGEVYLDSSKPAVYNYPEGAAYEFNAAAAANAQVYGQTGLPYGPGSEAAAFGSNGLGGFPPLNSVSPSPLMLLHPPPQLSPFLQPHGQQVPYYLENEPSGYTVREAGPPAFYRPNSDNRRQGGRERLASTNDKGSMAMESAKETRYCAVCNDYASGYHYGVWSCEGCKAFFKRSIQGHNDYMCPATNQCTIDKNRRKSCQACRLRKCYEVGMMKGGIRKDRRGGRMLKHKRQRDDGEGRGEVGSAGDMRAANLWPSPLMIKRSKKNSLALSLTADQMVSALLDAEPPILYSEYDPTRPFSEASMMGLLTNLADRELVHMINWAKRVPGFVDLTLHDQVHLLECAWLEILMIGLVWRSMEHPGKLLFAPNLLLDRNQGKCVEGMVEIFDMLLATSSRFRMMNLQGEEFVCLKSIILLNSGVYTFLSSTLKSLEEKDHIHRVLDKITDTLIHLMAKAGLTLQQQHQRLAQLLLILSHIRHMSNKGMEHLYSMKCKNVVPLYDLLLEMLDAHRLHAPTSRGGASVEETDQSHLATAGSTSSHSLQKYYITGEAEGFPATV
Transcriptional activator Myb (Homo sapiens), sequence (P10242 whole entry, looked up): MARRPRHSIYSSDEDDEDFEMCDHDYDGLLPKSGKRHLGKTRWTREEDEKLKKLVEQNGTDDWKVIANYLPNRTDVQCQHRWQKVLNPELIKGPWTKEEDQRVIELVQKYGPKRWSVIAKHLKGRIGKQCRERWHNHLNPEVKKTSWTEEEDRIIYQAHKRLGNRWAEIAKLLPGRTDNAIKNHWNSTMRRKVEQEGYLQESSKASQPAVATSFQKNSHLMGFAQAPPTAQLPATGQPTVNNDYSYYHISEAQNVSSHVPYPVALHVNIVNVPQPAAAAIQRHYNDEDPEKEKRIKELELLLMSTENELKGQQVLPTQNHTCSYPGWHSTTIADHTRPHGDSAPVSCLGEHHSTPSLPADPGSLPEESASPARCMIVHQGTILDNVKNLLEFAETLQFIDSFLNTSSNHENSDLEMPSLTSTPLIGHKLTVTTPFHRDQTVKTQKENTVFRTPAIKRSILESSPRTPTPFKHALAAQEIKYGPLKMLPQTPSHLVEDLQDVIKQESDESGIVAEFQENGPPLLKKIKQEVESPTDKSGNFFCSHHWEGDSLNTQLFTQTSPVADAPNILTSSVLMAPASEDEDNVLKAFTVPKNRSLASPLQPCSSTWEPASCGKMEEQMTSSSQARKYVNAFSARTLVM
Nuclear receptor subfamily 4 group A member 2 (Homo sapiens), sequence (P43354 whole entry, looked up, the tested form may be a part): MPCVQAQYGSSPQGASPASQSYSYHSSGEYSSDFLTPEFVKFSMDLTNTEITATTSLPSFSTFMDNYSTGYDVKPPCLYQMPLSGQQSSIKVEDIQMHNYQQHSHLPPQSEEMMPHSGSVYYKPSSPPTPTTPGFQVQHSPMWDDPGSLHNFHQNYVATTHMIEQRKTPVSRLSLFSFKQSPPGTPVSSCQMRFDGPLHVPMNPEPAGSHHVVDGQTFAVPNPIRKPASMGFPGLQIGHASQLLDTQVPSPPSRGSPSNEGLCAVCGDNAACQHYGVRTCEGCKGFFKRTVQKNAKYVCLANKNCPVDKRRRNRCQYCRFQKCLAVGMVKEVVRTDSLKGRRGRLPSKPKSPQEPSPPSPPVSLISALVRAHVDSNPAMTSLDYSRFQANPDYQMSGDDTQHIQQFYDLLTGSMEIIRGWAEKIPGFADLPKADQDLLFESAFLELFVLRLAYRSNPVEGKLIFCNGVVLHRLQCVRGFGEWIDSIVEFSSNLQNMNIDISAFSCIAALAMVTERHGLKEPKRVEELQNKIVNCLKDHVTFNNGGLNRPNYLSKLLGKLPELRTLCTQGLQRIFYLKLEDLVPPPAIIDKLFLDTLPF
Hepatocyte nuclear factor 4-alpha (Homo sapiens), sequence (P41235 whole entry, looked up, the tested form may be a part): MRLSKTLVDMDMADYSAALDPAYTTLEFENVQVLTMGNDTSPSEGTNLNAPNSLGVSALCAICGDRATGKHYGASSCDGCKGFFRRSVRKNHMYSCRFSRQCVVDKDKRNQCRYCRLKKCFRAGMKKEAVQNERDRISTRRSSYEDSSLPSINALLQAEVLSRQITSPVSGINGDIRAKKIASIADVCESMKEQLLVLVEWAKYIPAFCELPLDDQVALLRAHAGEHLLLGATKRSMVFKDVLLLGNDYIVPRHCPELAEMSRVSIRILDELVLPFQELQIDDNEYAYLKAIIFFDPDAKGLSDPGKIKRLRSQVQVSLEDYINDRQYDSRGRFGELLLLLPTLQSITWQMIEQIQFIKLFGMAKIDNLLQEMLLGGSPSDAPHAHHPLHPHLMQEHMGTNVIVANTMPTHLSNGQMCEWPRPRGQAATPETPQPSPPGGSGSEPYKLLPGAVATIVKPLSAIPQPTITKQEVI
Glucocorticoid receptor (Homo sapiens), sequence (P04150 whole entry, looked up, the tested form may be a part): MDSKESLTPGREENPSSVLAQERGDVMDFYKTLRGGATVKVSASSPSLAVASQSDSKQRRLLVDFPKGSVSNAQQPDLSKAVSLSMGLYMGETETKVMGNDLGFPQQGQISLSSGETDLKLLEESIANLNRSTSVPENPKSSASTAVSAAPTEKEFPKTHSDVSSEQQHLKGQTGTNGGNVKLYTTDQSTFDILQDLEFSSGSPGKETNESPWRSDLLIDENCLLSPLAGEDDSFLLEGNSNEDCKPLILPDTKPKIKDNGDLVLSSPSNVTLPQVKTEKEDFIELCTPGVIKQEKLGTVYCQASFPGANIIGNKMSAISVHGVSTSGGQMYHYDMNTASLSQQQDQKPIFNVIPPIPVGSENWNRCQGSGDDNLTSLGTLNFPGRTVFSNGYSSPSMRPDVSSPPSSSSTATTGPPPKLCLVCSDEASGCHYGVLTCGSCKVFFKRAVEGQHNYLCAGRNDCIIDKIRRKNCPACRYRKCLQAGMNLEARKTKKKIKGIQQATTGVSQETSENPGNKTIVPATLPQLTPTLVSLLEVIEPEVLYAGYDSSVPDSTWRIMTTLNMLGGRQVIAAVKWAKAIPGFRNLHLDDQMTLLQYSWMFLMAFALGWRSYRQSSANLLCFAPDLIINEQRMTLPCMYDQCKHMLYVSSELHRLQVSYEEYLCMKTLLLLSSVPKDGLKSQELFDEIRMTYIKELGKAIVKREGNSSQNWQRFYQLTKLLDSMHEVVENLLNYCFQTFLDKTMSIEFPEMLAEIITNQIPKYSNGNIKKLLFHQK
X-box-binding protein 1 (Homo sapiens), sequence (P17861 whole entry, looked up, the tested form may be a part): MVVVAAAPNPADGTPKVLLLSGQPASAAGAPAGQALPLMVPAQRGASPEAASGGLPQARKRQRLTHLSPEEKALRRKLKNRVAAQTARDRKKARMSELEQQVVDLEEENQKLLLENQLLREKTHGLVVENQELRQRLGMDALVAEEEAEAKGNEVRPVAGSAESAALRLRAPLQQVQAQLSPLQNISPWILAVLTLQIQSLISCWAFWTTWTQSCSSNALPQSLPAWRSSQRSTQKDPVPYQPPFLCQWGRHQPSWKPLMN
Steroid hormone receptor ERR1 (Homo sapiens), sequence (P11474 whole entry, looked up, the tested form may be a part): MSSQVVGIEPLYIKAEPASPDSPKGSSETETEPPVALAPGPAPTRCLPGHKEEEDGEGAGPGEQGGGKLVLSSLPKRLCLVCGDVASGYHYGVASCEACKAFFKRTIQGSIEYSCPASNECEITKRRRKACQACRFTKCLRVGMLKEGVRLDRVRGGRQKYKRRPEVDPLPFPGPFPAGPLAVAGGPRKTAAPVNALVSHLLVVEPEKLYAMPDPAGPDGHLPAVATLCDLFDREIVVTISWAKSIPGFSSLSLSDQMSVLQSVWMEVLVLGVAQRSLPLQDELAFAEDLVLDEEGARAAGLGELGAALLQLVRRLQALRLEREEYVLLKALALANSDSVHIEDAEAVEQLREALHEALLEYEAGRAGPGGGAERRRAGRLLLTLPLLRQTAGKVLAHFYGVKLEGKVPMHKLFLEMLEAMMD

For `c1ccc2c(c1)c1cccc3ccc4cccc2c4c31`, the result in [1], in assay [2], in assay [3], in [4], in assay [5] and in assay [6] was inactive. Also, the result in [7], in assay [8], in assay [9], in assay [10], in assay [11] and in assay [12] was inactive. Moreover, the outcome in assay [13] was inactive.
Consider `CC(c1cc2ccccc2s1)N(O)C(N)=O` (configuration not stated), for which the call in assay [1], in assay [2], in [3], in assay [4], in assay [5] and in assay [6] was inactive. Also, the compound was classed as inactive in assay [14], in [12] and in assay [13]. For the same compound, the AC50 in assay [7] is 100 µM (active).
With `O=[N+]([O-])c1ccc(C=Cc2ccc([N+](=O)[O-])cc2S(=O)(=O)O)c(S(=O)(=O)O)c1`, the compound was classed as inactive in assay [1], in assay [2], in [3], in [4], in [5] and in assay [6]. Also, the compound was called inactive in assay [7], in assay [10], in assay [15] and in assay [12].
As for `O=C1O[C@@H]2[C@@H](O)[C@H](O)O[C@@H]2[C@H]1O`, the call in assay [1], in [2], in [3], in assay [4], in assay [16] and in [5] was inactive. The outcome in assay [14], in assay [10], in assay [17], in [12] and in assay [13] was inactive.
Consider `BrC1CCC(Br)C(Br)CCC(Br)C(Br)CCC1Br` (configuration not stated), for which the compound was classed as inactive in assay [1], in assay [2], in assay [4], in [16], in assay [6] and in assay [7]. Moreover, the result in assay [8], in assay [9], in [15] and in assay [12] was inactive. Moreover, the AC50 in [3] is 2.52 µM (active); in [5] it was 45.5 µM (active); in assay [13] it was 110 µM (active).
As to `COC(=O)C1=C(C)NC(C)=C(C(=O)OCCN(C)Cc2ccccc2)C1c1cccc([N+](=O)[O-])c1` (configuration not stated), the result in [1], in [4], in assay [5], in assay [6] and in assay [11] was inactive. For the same compound, the AC50 was 131 µM (active) in [2]; 0.227 µM (active) in [3]; 0.637 µM (active) in assay [8]; 27.2 µM (active) in [15]; 6.96 µM (active) in [13].

A word on the AC50: it is the concentration giving half of the maximal activity seen.
